Source: PubChem
Most compounds without a hit are left out; they make up all but 2% or so of the library.
MBD2 DNA inh: MBD2-methylated oligo binding inhibition; TR-FRET, MBD2 binding to methylated oligonucleotide; actives 0.31% (n = 370,000); inhibition, % at 4.4 µM; Q9UBB5; in the data active = inhibition above about 13%
TCR CD3 inh: blocks the human TCR-CD3 interaction | AID 651800 | inhibition, % at 9.4 µM | TAMRA-labeled TCR probe fluorescence, biochemical | actives 0.37% (n = 360,000); in the data active = inhibition above about 19%;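 also: recombinant mutant TCR 2C K166C tagged with TAMRA read by polarization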
Rin1-Abl PPI inh: inhibitors of human Rin1-Abl protein interaction; actives 0.4% (n = 360,000); AID 588664; P00519+Q13671; inhibition, % at 7.35 µM; TR-FRET Rin1/Abl binding, biochemical; in the data active = inhibition above about 5%, passing the limit was not always enough
LEDGF integ inh: blocks HIV-1 LEDGF/p75-dependent DNA integration; actives 0.64% (n = 370,000); AID 743269; TR-FRET IN-LEDGF/p75 DNA integration, Eu/Cy5; inhibition, % at 3.7 µM;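 active = inhibition above the screen-wide mean plus 3 SD, cut at about 13% in these data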;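 also: signal is the Cy5 over europium emission ratio at 671 and 618 nm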
UHRF1 binding: blocks human UHRF1 binding to methylated DNA. UHRF1 binding to methylated oligo, TR-FRET. actives 0.75% (n = 370,000). Q96T88. inhibition, % at 4.4 µM; in the data active = inhibition above about 21%;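 also: UHRF1 SRA domain binding a hemimethylated CpG hairpin DNA probe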
Target sequence (Q96T88 whole entry, looked up, the tested form may be a part): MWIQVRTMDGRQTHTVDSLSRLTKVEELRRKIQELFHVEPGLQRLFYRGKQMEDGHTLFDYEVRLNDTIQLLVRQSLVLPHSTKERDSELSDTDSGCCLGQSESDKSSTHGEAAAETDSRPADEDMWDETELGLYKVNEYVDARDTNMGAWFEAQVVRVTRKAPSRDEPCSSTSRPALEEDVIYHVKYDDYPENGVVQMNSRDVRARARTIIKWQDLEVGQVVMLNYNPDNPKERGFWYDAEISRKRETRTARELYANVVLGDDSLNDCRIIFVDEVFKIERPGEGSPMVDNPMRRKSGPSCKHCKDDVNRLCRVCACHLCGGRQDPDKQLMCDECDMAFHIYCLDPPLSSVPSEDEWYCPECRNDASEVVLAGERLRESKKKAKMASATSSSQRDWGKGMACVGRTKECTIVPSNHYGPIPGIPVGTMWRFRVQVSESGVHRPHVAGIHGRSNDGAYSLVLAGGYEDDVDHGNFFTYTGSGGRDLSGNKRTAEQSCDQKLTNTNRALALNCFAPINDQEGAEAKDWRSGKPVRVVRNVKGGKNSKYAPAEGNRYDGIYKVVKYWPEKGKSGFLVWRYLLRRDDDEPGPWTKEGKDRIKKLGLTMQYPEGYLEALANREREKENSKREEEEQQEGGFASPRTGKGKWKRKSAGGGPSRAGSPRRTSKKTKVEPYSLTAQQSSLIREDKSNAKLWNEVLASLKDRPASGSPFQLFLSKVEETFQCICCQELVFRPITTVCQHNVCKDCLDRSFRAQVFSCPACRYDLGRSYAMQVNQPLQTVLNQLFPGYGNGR
Hits are given with their value.

What do the screens show for `CCN(CC)C(=O)CSc1ncnc2sccc12`?
MBD2 DNA inh: inactive; TCR CD3 inh: inactive; Rin1-Abl PPI inh: inactive; LEDGF integ inh: inactive; UHRF1 binding: inactive

What do the screens show for `O=C(NCC1CCCO1)c1ccc(N2CCCCC2)c([N+](=O)[O-])c1` (stereo not drawn)?
MBD2 DNA inh: inactive; TCR CD3 inh: inactive; Rin1-Abl PPI inh: inactive; LEDGF integ inh: inactive; UHRF1 binding: inactive

Results for O=C(COC(=O)/C=C/c1ccco1)Nc1ncc(Cl)cc1Cl ?
MBD2 DNA inh: inactive; TCR CD3 inh: inactive; Rin1-Abl PPI inh: inactive; LEDGF integ inh: inactive; UHRF1 binding: inactive

What do the screens show for `Cc1[nH]c2ccc(C(=O)O)cc2c1C`?
MBD2 DNA inh: inactive; TCR CD3 inh: inactive; Rin1-Abl PPI inh: inactive; LEDGF integ inh: inactive; UHRF1 binding: inactive

How did CCOc1ccc(S(=O)(=O)N2CCN(Cc3ccco3)CC2)cc1 do in these assays?
MBD2 DNA inh: inactive; TCR CD3 inh: inactive; Rin1-Abl PPI inh: inactive; LEDGF integ inh: inactive; UHRF1 binding: 27

What do the screens show for `CCC(=O)NCCc1nc2cc(NC(=O)c3ccco3)ccc2n1C`?
MBD2 DNA inh: inactive; TCR CD3 inh: inactive; Rin1-Abl PPI inh: inactive; LEDGF integ inh: inactive; UHRF1 binding: inactive

What do the screens show for `Cc1cccc(C(C(C(=O)c2ccccc2)N2CCOCC2)N2CCOCC2)c1` (stereo not drawn)?
MBD2 DNA inh: inactive; TCR CD3 inh: inactive; Rin1-Abl PPI inh: inactive; LEDGF integ inh: inactive; UHRF1 binding: inactive

How did Cc1ccc(-c2nc(C(Cl)Cl)c3ccccc3n2)cc1 do in these assays?
MBD2 DNA inh: inactive; TCR CD3 inh: inactive; Rin1-Abl PPI inh: inactive; LEDGF integ inh: inactive; UHRF1 binding: 47.2

What do the screens show for `CCCCCCCCCCCC(=O)N/N=C/c1ccco1`?
MBD2 DNA inh: inactive; TCR CD3 inh: inactive; Rin1-Abl PPI inh: inactive; LEDGF integ inh: inactive; UHRF1 binding: 27

How did Cc1ccc(Cl)cc1N1CCN(C(=O)CCS(=O)(=O)c2ccc3c(c2)NC(=O)CO3)CC1 do in these assays?
MBD2 DNA inh: inactive; TCR CD3 inh: inactive; Rin1-Abl PPI inh: inactive; LEDGF integ inh: inactive; UHRF1 binding: 23.0

How did COc1ccc(OC)c(/C=N/NC(=O)CCc2c(C)n[nH]c2C)c1 do in these assays?
MBD2 DNA inh: inactive; TCR CD3 inh: inactive; Rin1-Abl PPI inh: inactive; LEDGF integ inh: inactive; UHRF1 binding: inactive

Results for Cc1cc2c(N=O)c(NO)ccc2[nH]1 ?
Rin1-Abl PPI inh: 12

Results for O=C(CNC(=O)c1ccc(-c2ccccc2)cc1)OCc1ccc(Br)cc1 ?
MBD2 DNA inh: inactive; TCR CD3 inh: inactive; Rin1-Abl PPI inh: inactive; LEDGF integ inh: inactive; UHRF1 binding: 26

How did Cc1cccc(CC2CC(=O)N(CCc3ccc4c(c3)OCO4)C2=O)c1 (stereo not drawn) do in these assays?
MBD2 DNA inh: inactive; TCR CD3 inh: inactive; Rin1-Abl PPI inh: inactive; LEDGF integ inh: inactive; UHRF1 binding: 40

What do the screens show for `C=CCn1c(SCC(=O)Nc2ccc(F)cc2)nnc1-c1cnccn1`?
MBD2 DNA inh: inactive; TCR CD3 inh: inactive; Rin1-Abl PPI inh: inactive; LEDGF integ inh: inactive; UHRF1 binding: inactive

How did CCOC(=O)C1(Cc2cccc(OC)c2)CCCN(CCO)C1 (stereo not drawn) do in these assays?
MBD2 DNA inh: inactive; TCR CD3 inh: inactive; Rin1-Abl PPI inh: inactive; LEDGF integ inh: inactive; UHRF1 binding: inactive

What do the screens show for `COC(=O)c1ccc2nc(-c3cccc(Cl)c3)c(Cc3ccccc3C(F)(F)F)n2c1`?
MBD2 DNA inh: inactive; TCR CD3 inh: inactive; LEDGF integ inh: inactive; UHRF1 binding: 22.1

What do the screens show for `COc1cc(OC)cc(C(=O)OCC(=O)N(C)c2ccccc2)c1`?
MBD2 DNA inh: inactive; TCR CD3 inh: inactive; Rin1-Abl PPI inh: inactive; LEDGF integ inh: inactive; UHRF1 binding: inactive

What do the screens show for `CCOC(=O)N1CCN(C(=O)CCNS(=O)(=O)c2ccccc2)CC1`?
MBD2 DNA inh: inactive; TCR CD3 inh: inactive; Rin1-Abl PPI inh: inactive; LEDGF integ inh: inactive; UHRF1 binding: 21.6

Results for O=C(Cn1nnc(-c2ccccc2)n1)N/N=C/c1cccc([N+](=O)[O-])c1 ?
MBD2 DNA inh: inactive; TCR CD3 inh: inactive; Rin1-Abl PPI inh: inactive; LEDGF integ inh: inactive; UHRF1 binding: inactive

What do the screens show for `Oc1ccccc1-c1nnc(COc2ccccc2)o1`?
MBD2 DNA inh: inactive; TCR CD3 inh: 33.8; Rin1-Abl PPI inh: inactive; LEDGF integ inh: inactive; UHRF1 binding: inactive

How did Cc1ccc(NC(=O)C(=O)NCC2OCCc3ccccc32)cc1 (stereo not drawn) do in these assays?
MBD2 DNA inh: inactive; TCR CD3 inh: inactive; Rin1-Abl PPI inh: inactive; LEDGF integ inh: inactive; UHRF1 binding: 57.3

How did COc1cc(O)c(CCC(=O)c2ccc(OC)c(OC)c2)c(OC)c1 do in these assays?
MBD2 DNA inh: inactive; TCR CD3 inh: inactive; Rin1-Abl PPI inh: inactive; LEDGF integ inh: inactive; UHRF1 binding: 63.5

Results for O=C(c1ccc(NS(=O)(=O)c2cccc(F)c2)cc1)N1CCCCC1 ?
MBD2 DNA inh: inactive; TCR CD3 inh: inactive; Rin1-Abl PPI inh: inactive; LEDGF integ inh: inactive; UHRF1 binding: inactive

What do the screens show for `O=C(O)c1ccc(NS(=O)(=O)c2ccc(NC(=O)c3ccccc3Cl)cc2)cc1`?
MBD2 DNA inh: inactive; TCR CD3 inh: inactive; Rin1-Abl PPI inh: inactive; LEDGF integ inh: inactive; UHRF1 binding: inactive

How did O/N=C1\CCC\C1=C/c1ccco1 do in these assays?
MBD2 DNA inh: inactive; TCR CD3 inh: inactive; Rin1-Abl PPI inh: inactive; LEDGF integ inh: inactive; UHRF1 binding: inactive

How did COc1cc(OC)cc(-c2nnc(NC(=O)CCS(=O)(=O)c3ccc(C)cc3)o2)c1 do in these assays?
MBD2 DNA inh: inactive; TCR CD3 inh: inactive; Rin1-Abl PPI inh: inactive; LEDGF integ inh: inactive; UHRF1 binding: inactive

How did O=C(NCCc1ccccc1Cl)[C@@H]1CCCN1C(=O)[C@@H](NC(=O)N1CCOCC1)C1CCCCC1 do in these assays?
MBD2 DNA inh: inactive; TCR CD3 inh: inactive; LEDGF integ inh: inactive; UHRF1 binding: inactive

Results for CCCCCn1c(C)c2c(OCC)cccc(=O)c2c1C ?
MBD2 DNA inh: inactive; TCR CD3 inh: inactive; Rin1-Abl PPI inh: inactive; LEDGF integ inh: inactive; UHRF1 binding: inactive

Results for O=C(COC(=O)c1cc(S(=O)(=O)N2CCOCC2)ccc1Cl)NC1CC1 ?
MBD2 DNA inh: inactive; TCR CD3 inh: inactive; Rin1-Abl PPI inh: inactive; LEDGF integ inh: inactive; UHRF1 binding: inactive

What do the screens show for `COC(=O)c1ccc2nc(-c3cccc(Br)c3)c(Cc3ccsc3)n2c1`?
MBD2 DNA inh: inactive; TCR CD3 inh: inactive; Rin1-Abl PPI inh: inactive; LEDGF integ inh: inactive; UHRF1 binding: 21.5

How did COC(=O)c1ccc2nc(-c3cccc(Cl)c3)c(Cc3ccsc3)n2c1 do in these assays?
MBD2 DNA inh: inactive; TCR CD3 inh: inactive; Rin1-Abl PPI inh: inactive; LEDGF integ inh: inactive; UHRF1 binding: 22.4

What do the screens show for `CNC(=O)CSc1nnc(-c2cc(C)cc(C)c2)o1`?
MBD2 DNA inh: inactive; TCR CD3 inh: inactive; Rin1-Abl PPI inh: inactive; LEDGF integ inh: inactive; UHRF1 binding: 67.4

What do the screens show for `Cc1cccc(Sc2ccc([N+](=O)[O-])cc2[N+](=O)[O-])n1`?
MBD2 DNA inh: inactive; TCR CD3 inh: inactive; Rin1-Abl PPI inh: inactive; LEDGF integ inh: inactive; UHRF1 binding: 28
